Results as given in PubChem BioAssay (NCATS).
Inconclusive results are not listed. A call without a number means that no potency is given here. The source made the active and inactive calls. Calls follow the shape of the dose curve; as a rule, active = well fitted inhibition curve with a large enough effect; inconclusive = small, poorly fitted or top-dose-only effect; inactive = flat fitted curve, though single readings scatter.

Assays:
Test in all cases: qHTS profiling for inhibitors of Plasmodium falciparum proliferation (AID 504749); also: nearly all actives have a fitted effect of over 60% in size
Details in all cases: P. falciparum in erythrocytes, SYBR Green DNA, 72 h; series mostly up to 28.7 µM
[1] = tested on: 3D7
How it was run: (§1)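 P. falciparum-infected erythrocytes (0.3% parasitemia, 2.5% hematocrit final) were exposed to compounds for 72 h at 37 C in 5% CO2, then lysed with SYBR Green buffer overnight at room temperature; parasite DNA fluorescence was normalized to artemisinin and DMSO controls.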

[2] = tested on: CP185
How it was run: as §1

[3] = tested on: CP191
How it was run: as §1

[4] = tested on: CP194
How it was run: as §1

[5] = tested on: CP203
How it was run: as §1

[6] = tested on: CP211
How it was run: as §1

[7] = tested on: CP237
How it was run: as §1

[8] = tested on: CP238
How it was run: as §1

[9] = tested on: CP250
How it was run: as §1

[10] = tested on: CP252
How it was run: as §1

[11] = tested on: CP262
How it was run: as §1

[12] = tested on: CP291
How it was run: as §1

[13] = tested on: DFO2036
How it was run: as §1

[14] = tested on: DIV30
How it was run: as §1

[15] = tested on: Dd2
How it was run: as §1

[16] = tested on: HB3
How it was run: as §1

[17] = tested on: ICS
How it was run: as §1

[18] = tested on: N140
How it was run: as §1

[19] = tested on: PAD
How it was run: as §1

[20] = tested on: TAB113
How it was run: as §1
Potency is read from the fitted curve at half-maximal effect.

Structure (SMILES)	Potency [1]	Potency [2]	Potency [3]	Potency [4]	Potency [5]	Potency [6]	Potency [7]	Potency [8]	Potency [9]	Potency [10]	Potency [11]	Potency [12]	Potency [13]	Potency [14]	Potency [15]	Potency [16]	Potency [17]	Potency [18]	Potency [19]	Potency [20]
CC1(C)S[C@@H]2[C@H](N)C(=O)N2C1C(=O)O (some centres not stated)	inactive	inactive	inactive	inactive	inactive	inactive	inactive	inactive	inactive	inactive	inactive	inactive	inactive	inactive	inactive	inactive	inactive	inactive	inactive	inactive
C=C1Nc2ccccc2C(=O)N1c1ccccc1C	inactive	inactive	inactive	inactive	inactive	inactive	inactive	inactive	inactive	inactive	inactive	inactive	inactive	inactive	inactive	inactive	inactive	inactive	inactive	inactive
CCCCCC(O)C1C(=O)OC(C)C(O)\C=C/C=C\C=C/C=C\C=C(\C)C(O)C(O)C(O)CC(O)CC(O)CC(O)CC(O)CC1O (configuration not stated)	inactive	inactive	inactive	inactive	inactive	inactive	inactive	inactive	inactive	inactive	inactive	inactive	inactive	inactive	inactive	inactive	inactive	inactive	inactive	inactive
OCC(O)[C@H]1O[C@@H]2O[C@H](C(Cl)(Cl)Cl)O[C@@H]2[C@H]1O (some centres not stated)	inactive	inactive	inactive	inactive	inactive	inactive	inactive	inactive	inactive	inactive	inactive	inactive	inactive	inactive	inactive	inactive	inactive	inactive	inactive	inactive
Cc1ccc2c(c1)[C@@H]1CN(C)CC[C@H]1N2	inactive	inactive	inactive	inactive	inactive	inactive		inactive	inactive	inactive	inactive	inactive	inactive		inactive	inactive	inactive	inactive	inactive	inactive
C[C@@H]1CC[C@H]2[C@@H](C)C(=O)O[C@@H]3OC4(C)CC[C@@H]1C32OO4 (some centres not stated)	0.0079 µM (active)	0.0089 µM (active)	0.0071 µM (active)	0.0169 µM (active)	0.0135 µM (active)	0.0169 µM (active)	0.01 µM (active)	0.01 µM (active)	0.0141 µM (active)	0.01 µM (active)	0.0135 µM (active)	0.0107 µM (active)	0.0071 µM (active)	0.0085 µM (active)	0.0063 µM (active)	0.0089 µM (active)	0.0025 µM (active)	0.0056 µM (active)	0.0071 µM (active)	0.0056 µM (active)
C[C@]12C=CC(=O)C=C1CC[C@@H]1C2CC[C@]2(C)OC(=O)CCC12 (some centres not stated)	inactive	inactive	inactive	inactive	inactive	inactive	inactive	inactive	inactive	inactive	inactive	inactive	inactive	inactive	inactive	inactive	inactive	inactive	inactive	inactive
Nc1nc(O)c(-c2ccccc2)o1	inactive	inactive	inactive	inactive	inactive	inactive	inactive	inactive	inactive	inactive	inactive	inactive	inactive	inactive	inactive	inactive	inactive	inactive	inactive	
OC[C@@H](O)[C@H]1O[C@@H]2OC(C(Cl)(Cl)Cl)O[C@H]2[C@H]1O (some centres not stated)	inactive	inactive	inactive	inactive	inactive	inactive	inactive	inactive	inactive	inactive	inactive	inactive	inactive	inactive	inactive	inactive	inactive	inactive	inactive	inactive
C#CCN1CC(=O)N(COC(=O)[C@@H]2[C@@H](C=C(C)C)C2(C)C)C1=O	inactive	inactive	inactive	inactive	inactive	inactive	inactive	inactive	inactive	inactive	inactive	inactive	inactive	inactive	inactive	inactive	inactive	inactive	inactive	inactive
Cc1cc(C)cc(C(=O)OC2CC3CCC(C2)N3C)c1 (configuration not stated)	inactive	inactive	inactive	inactive	inactive	inactive	inactive	inactive	inactive	inactive	inactive	inactive	inactive	inactive		inactive		inactive		inactive
CC1(C)[C@@H](C=C(Cl)Cl)[C@@H]1C(=O)OCc1c(F)c(F)cc(F)c1F	inactive	inactive	inactive	inactive	inactive	inactive	inactive	inactive	inactive	inactive	inactive	inactive	inactive	inactive	inactive	inactive	inactive	inactive	inactive	inactive
CN1C2CCC1C(C(=O)O)C(OC(=O)c1ccccc1)C2 (configuration not stated)	inactive	inactive	inactive	inactive	inactive	inactive	inactive	inactive	inactive	inactive	inactive	inactive	inactive	inactive	inactive	inactive	inactive	inactive	inactive	inactive
COc1ccc2c3c1O[C@H]1[C@@H](O)C=C[C@H]4C(C2)NCCC341 (some centres not stated)	inactive	inactive	inactive	inactive	inactive	inactive	inactive	inactive	inactive	inactive	inactive	inactive	inactive	inactive	inactive	inactive	inactive	inactive	inactive	inactive
O=[N+]([O-])OC1CO[C@H]2C(O[N+](=O)[O-])COC12 (some centres not stated)	inactive	inactive	inactive	inactive	inactive	inactive	inactive	inactive	inactive	inactive	inactive	inactive	inactive	inactive	inactive	inactive	inactive	inactive	inactive	inactive
CC1OC(O[C@H]2C[C@@H](O)[C@]3(CO)[C@@H]4C(CC[C@]3(O)C2)[C@@]2(O)CC[C@H](C3=CC(=O)OC3)[C@@]2(C)C[C@H]4O)C(O)C(O)C1O (some centres not stated)	inactive	inactive	inactive	inactive	inactive	inactive	inactive	inactive	inactive	inactive	inactive	inactive	inactive	inactive	inactive	inactive	inactive	inactive	inactive	inactive
[S]=[Sb][S][Sb]=[S]	inactive	inactive	inactive	inactive	inactive	inactive	inactive	inactive	inactive	inactive	inactive	inactive	inactive	inactive	inactive	inactive	inactive	inactive	inactive	inactive
CCOC(=O)/C=C(C)/C=C/CC(C)CCCC(C)C (configuration not stated)	inactive	inactive	inactive	inactive	inactive	inactive	inactive	inactive	inactive	inactive	inactive	inactive	inactive	inactive	inactive	inactive	inactive	inactive	inactive	inactive
CCCCCCC(=O)O[C@H]1CC[C@H]2[C@@H]3CCC4CC(=O)C=C(C)[C@]4(C)[C@H]3CC[C@]12C (some centres not stated)	11.2 µM (active)	inactive	inactive	inactive	inactive	inactive		inactive	inactive	inactive	inactive	inactive	inactive	inactive		11.2 µM (active)	10 µM (active)	inactive	inactive	inactive
C[C@H](N)Cc1ccccc1	inactive	inactive	inactive	inactive	inactive	inactive	inactive	inactive	inactive	inactive	inactive	inactive	inactive	inactive	inactive	inactive	inactive	inactive	inactive	inactive
